Screening results as filed in PubChem.
Shiga toxin inh: inhibitors of Shiga toxin in Vero cells | 9.2% of 290,000 active | Vero cells, Shiga toxin protein synthesis inhibition reporter | inhibition, % at 38.7 µM; in the data active = inhibition mostly above about 28%, no sharp cut-off; inactive = mostly below about 43%; also: 0% is about no effect
CHX counter: counter-screen for Shiga toxin inhibitors: cycloheximide protein synthesis inhibition; cell reporter, cycloheximide protein synthesis inhibition counterscreen; max response, %; 12% of 300,000 active; in the data active = max response mostly above about 13%, no sharp cut-off; inactive = mostly below about 14%; also: read at 38.3 µM for the half of the compounds with a filed dose; 0% is about no effect
Pf growth 96h: P. falciparum growth inhibition at 96 hours. P. falciparum luciferase reporter growth, 96 h. Potency, µM (top dose mostly 28.7 µM), inactives show at the top dose activity change, negative = inhibition, usual class: inhibitors. 6.9% of 320,000 active. AID 504834; also: potency is read from the fitted curve at half-maximal effect; % is scaled to controls: 0 for no effect and ±100 for the full control effect
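P. falciparum expressing integrated firefly luciferase, in erythrocytes at 2% hematocrit, 0.05% parasitemia, incubated with compounds 96 h at 37 C, 5% CO2. Growth inhibition read as loss of luminescence; two-generation exposure targets delayed-death apicoplast inhibitors.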
NS1 inh: influenza NS1 inhibition | Potency, µM (doses to about 46.1 µM), inactives show at the highest dose activity, positive = more growth | AID 2326 | 0.4% of 270,000 active; calls by dose curve; also: potency is read from the fitted curve at half-maximal effect; actives are rising curves; nearly all actives have a fitted effect of over 50% in size
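Read-out: OD600 growth recovery of NS1-expressing budding yeast. Cells grown overnight at 30C in -URA glucose medium, washed, resuspended and diluted 1:100 in 2% galactose assay medium, pH 6.0. Same strain lacking NS1 served as positive control.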
Pf growth 48h: inhibits P. falciparum growth in the first generation, 48 h | P. falciparum luciferase growth in erythrocytes, 48 h | Potency, µM (titrated, usually from 28.7 µM), for inactives: top-dose activity change, negative = inhibition, most hits filed as inhibitors | 5.9% of 310,000 active; also: potency is read from the fitted curve at half-maximal effect; % is scaled to controls: 0 for no effect and ±100 for the full control effect
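Luciferase-expressing parasites in RBCs, 2% Hct / 0.1% parasitemia final; RPMI 1640 + 0.5% Albumax; 37 C, 5% CO2, one generation; luminescence read-out, lower signal = inhibition.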
* marks the source's active call; other numbers are inactive results; ? = inconclusive; · = no result given; [ ] = remark or other dose. Compounds with a hit are over-represented: about 21% of the library has one in this group of screens. Unless noted, calls follow the shape of the dose curve; as a rule, active = well fitted inhibition curve with a large enough effect; inconclusive = small, poorly fitted or top-dose-only effect, or another doubt; inactive = no such curve, though single readings can be large or run the other way.

SMILES	Shiga toxin inh	CHX counter	Pf growth 96h	NS1 inh	Pf growth 48h
O=C(COC(=O)c1cccc2ccccc12)NCC1CCCO1 (stereo not drawn)	15	8	52%	·	22%
O=c1[nH]c(/C(Cl)=C/c2c(F)cccc2Cl)nc2cc(Cl)ccc12	-8	0	48%	0%	-14%
CC1CN(S(=O)(=O)c2ccc(F)cc2)C(C)N1C(=O)N1CCOCC1 (stereo not drawn)	-3	-4	7%	-24%	31%
Cn1c2ccccc2c2cc(C(=O)NNC(=O)CCl)sc21	-7	7	9.3µM*	·	?
CN(C)C1NC(=O)c2cc(-c3ccccc3)sc2N1 (stereo not drawn)	31	17*	5%	-16%	125%
O=C(CN1CCCCCC1)Nc1ccc([N+](=O)[O-])cc1Br	27	-1	-5%	3%	-12%
O=[N+]([O-])c1ccc(N2CCCCC2)nc1N1CCCCC1	16	6	3.3µM*	-10%	2.1µM*
CCn1nc(C)cc1C(=O)NC1CCCc2c1cnn2-c1ccc(C)c(C)c1 (stereo not drawn)	-26	4	15µM*	-56%	?
O=C(Nc1ccccc1Cl)C1CC(=O)N(c2ccccc2)C1 (stereo not drawn)	6	1	0%	5%	?
CCOc1ccccc1NC(=O)COc1coc(CN2CCc3ccccc32)cc1=O	·	·	?	·	12µM*
O=C(c1ccncc1)N1N=C(c2ccc(Br)cc2)CC1c1ccccc1O (stereo not drawn)	-8	-4	?	-7%	?
CCCCNC(=O)c1cc(-c2ccc(F)cc2)on1	52*	35*	-34%	-4%	112%
Cc1ccc2c(c1)nnn2C1CCN(CC(=O)c2ccc(Cl)cc2)CC1	-6	2	1%	-17%	?
Nc1oc2ccccc2c1C(=O)Cc1ccccc1O[C@@H]1O[C@H](CO)[C@@H](O)[C@H](O)[C@H]1O	·	·	1%	·	3%
COCCCN(C(=O)c1cc(C)oc1C)c1c(N)n(CC(C)C)c(=O)[nH]c1=O	·	·	-8%	·	-20%
CC(C)(C)c1ccc(-n2ncc3c2CCCC3NC(=O)c2csnn2)cc1 (stereo not drawn)	12	5	13%	6%	?
CCN(CC)S(=O)(=O)c1ccc2c(c1)nc(SCC(=O)N1CCOCC1)n2-c1ccccc1OC	-13	11	12µM*	17%	?
COc1ccccc1NS(=O)(=O)c1cccc(NC(=O)Cc2cccs2)c1	-18	-2	2%	24%	-4%
COc1ccc(CN(C(=O)CN2C(=O)COc3ccccc32)C2CCCC2)c(OC)c1	6	-3	·	-12%	?
CCN(CC)C1CCN(Cc2c(C(=O)N3CCCCCCC3)nc3ccc(Cl)cn23)C1 (stereo not drawn)	-30	-1	12µM*	13%	?
COc1ccc(C(=O)c2c[nH]c(C(=O)NCCCn3ccnc3)c2)cc1	-10	-4	?	·	?
N/C(=N\OC(=O)c1ccco1)c1cccc([N+](=O)[O-])c1	121*	48*	2%	2%	-13%
COc1cccc(C2CN(c3ccc(F)cc3F)N=C2c2cccs2)c1OC (stereo not drawn)	3	1	12µM*	1%	5.9µM*
O=C(Nc1ccc(Cl)cc1)c1ccc2ncsc2c1	123*	46*	253%	-3%	200%
CCOC(=O)N1CCN(C(=O)CSc2nnc(-c3ccc(C)c(C)c3)o2)CC1	9	-2	9.3µM*	-8%	·
SMILES	Shiga toxin inh	CHX counter	Pf growth 96h	NS1 inh	Pf growth 48h
Cc1ccc(-n2nc3c(c2NC(=O)CC(C)C)CS(=O)C3)cc1 (stereo not drawn)	-1	-5	-15%	3%	1%
Cc1ccc(-c2nnc(SCc3ccccc3F)o2)cc1	63*	44*	131%	-31%	123%
COc1ccc(C(=O)N2CCCCCCC2)cc1OC1CCN(C(C)C)CC1	-7	5	3.7µM*	-4%	12%
COc1ccccc1C(=O)Nc1ccc2c(c1)OCCO2	85*	41*	?	-35%	318%
CCOC(=O)CSc1nnc([C@H](Cc2ccccc2)NC(=O)OC(C)(C)C)o1	19	-3	?	-10%	?
CNC(=O)c1c(NC(=O)c2ccc(S(=O)(=O)N3CCCCC3C)cc2)sc2c1CCN(C)C2 (stereo not drawn)	-5	-4	10µM*	-7%	?
COc1ccc(-c2nn(-c3ccccc3)cc2C(=O)N(C)C)cc1	-4	-2	?	-2%	34%
COc1ccc2nc(Sc3c([N+](=O)[O-])nc(C)n3Cc3ccccc3)[nH]c2c1	-12	-5	?	1%	23%
